We go through 14 molecules from PubChem BioAssay (NCI).

This is part of a sample that, as a whole, favours compounds with a hit. Of some 83,000 tested, about 20% had one in any assay.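 Negative percent growth values reflect cell death: -40 means 40% of the cells present at the start died, and -100 means all died.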 The source made the active and inactive calls. Rule for the calls: active = growth percent below 10; inactive = the rest.

This assay has as its system MDA-MB-468 breast. Nature of the assay: NCI-60 one-dose screen, 48 h (100 = growth as untreated, 0 = no growth, -100 = all killed). As to conditions: 10 µM unless noted.
Consider `CCN1CCN(c2cc(C)nc(N(CCNc3ccnc4cc(Cl)ccc34)Cc3ccc4c(c3)OCO4)n2)CC1`, for which the growth is -67.6% (active).

Turning to `O=C1/C(=C/C2=Cc3ccccc3OC2)SC(=S)N1c1ccc(F)cc1`, the growth was 112% (inactive). For `CCOc1c(OC)cc2c(c1O)C(=O)N[C@@H]1[C@@H](O)[C@@H](O)[C@H](O)C[C@@H]21`, the growth was 94.9% (inactive). With `COc1ccccc1/C=N\Nc1ccc([N+](=O)[O-])cn1`, the growth was 109% (inactive). To `O=C1c2ccccc2C2N1CCC1CCc3ccccc3N12` (centres undefined) belongs 95.1% (inactive).

Regarding `Clc1cc(Cl)cc(-c2cnc3nonc3n2)c1`, the growth is 82% (inactive).

`N#CC1=C(NC=O)Oc2c(ccc3ccccc23)C1c1ccccc1` (centres undefined): the growth is 12% (inactive). For `COC(=O)c1cccc(NC2=C(Cl)C(=O)C(C)=C(C)C2=O)c1`, the growth is -62% (active).

On to `Cc1ccc(-n2nc(C(C)(C)C)cc2NC(=O)NCc2cc(F)ccc2Oc2ccc3c(cnn3CCO)c2)cc1`, for which the growth is 23.5% (inactive). Turning to `O=C1/C(=C/c2ccc(Br)cc2)COc2ccc(O)cc21`, the growth is 89% (inactive). To `CC(=O)OCC1OC(n2cnc3c(=S)nc(N)[nH]c32)C(OC(C)=O)C1OC(C)=O` (centres undefined) belongs 68.5% (inactive); to `CC(=O)OCC1CCC(COC(C)=O)CC1` (centres undefined), 110% (inactive); to `CCN(CC)c1ccc2nc3ccc(N=Nc4ccc(N(C)C)cc4)cc3[n+](-c3ccccc3)c2c1`, -65.6% (active). On to `COC12C=C/C(=C(/C(=O)OCc3cncnc3)C(=O)CCCCCCCCC3(OC)C=C/C(=C(/C(=O)OCc4cncnc4)C(=O)CCCCCCCC1)O3)O2`, for which the growth was -39.8% (active).
